The record followed here is PubChem BioAssay (EPA / NIEHS).

Read-out in assay [1]: Human Leukocyte Antigen - DR isotype (HLADR), HLA-DRA (gene 3122)
The assay can be described thus: BSK_BE3C_HLADR: BioMAP Diversity Plus: BE3C Assay for Human Leukocyte Antigen - DR isotype (HLADR) Biomarker Activity (AID 2283032). Particulars: primary human bronchial epithelial cells; actives raise or lower the signal. An outline of the steps:
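Cell-surface HLA-DR ELISA readout at 24 h after dosing in the BE3C primary human lung bronchial epithelial system; gain or loss of signal against DMSO, with parallel sulforhodamine B staining of total protein for overt cytotoxicity.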

Read-out in assay [2]: Vascular cell adhesion molecule 1 (VCAM1), VCAM1 (gene 7412)
Description: BSK_4H_VCAM1: BioMAP Diversity Plus: 4H Assay for Vascular cell adhesion molecule 1 (VCAM1) Biomarker Activity (AID 2283033).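 Further: cell-surface VCAM-1 protein measured by ELISA.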 The conditions noted are these: primary human endothelial cells (HUVEC); actives raise or lower the signal. An outline of the steps: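 VCAM-1 ELISA read 24 h after chemical dosing of HUVEC in the BioMAP 4H system, with gain or loss of signal fitted relative to DMSO. Parallel SRB staining (560 nm) checked overt cytotoxicity.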

Read-out in assay [3]: Interferon-gamma inducible Protein 10 (IP10), CXCL10 (gene 3627)
Description: BSK_BE3C_IP10: BioMAP Diversity Plus: BE3C Assay for Interferon-gamma inducible Protein 10 (IP10) Biomarker Activity (AID 2283034). Particulars: primary human bronchial epithelial cells; actives raise or lower the signal. The procedure, abridged: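 IP-10 quantified by ELISA in human primary bronchial epithelial cell cultures at 24 hours post-dosing. Gain or loss of signal fitted relative to DMSO; parallel SRB staining assessed overt cytotoxicity.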

Read-out in assay [4]: Monokine induced gamma interferon (MIG), CXCL9 (gene 4283)
Description: BSK_BE3C_MIG: BioMAP Diversity Plus: BE3C Assay for Monokine induced gamma interferon (MIG) Biomarker Activity (AID 2283035). Particulars: primary human bronchial epithelial cells; actives raise or lower the signal. The procedure, abridged:
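ELISA quantified MIG after 24 h exposure of primary bronchial epithelial cultures, analysed in both directions relative to DMSO. Cytotoxicity tracked in parallel cultures by sulforhodamine B staining.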

Read-out in assay [5]: Transforming growth factor beta 1 (TGFb1), TGFB1 (gene 7040)
Description: BSK_BE3C_TGFb1: BioMAP Diversity Plus: BE3C Assay for Transforming growth factor beta 1 (TGFb1) Biomarker Activity (AID 2283036;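 on outcome: TGF-b1 protein level measured by ELISA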). The conditions noted are these: primary human bronchial epithelial cells; actives raise or lower the signal. An outline of the steps:
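ELISA readout of TGF-b1 from human lung bronchial epithelial primary cells, taken 24 h post-treatment. Gain or loss of signal fitted relative to DMSO baseline, with parallel SRB staining for overt cytotoxicity.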

Read-out in assay [6]: urokinase plasminogen activator (uPA), PLAU (gene 5328)
Description: BSK_BE3C_uPA: BioMAP Diversity Plus: BE3C Assay for urokinase plasminogen activator (uPA) Biomarker Activity (AID 2283038).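 On outcome: uPA protein level quantified by ELISA in cell cultures; uPA read one day after compound addition.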 The conditions noted are these: primary human bronchial epithelial cells; actives raise or lower the signal. The procedure, abridged: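 ELISA read-out of uPA in human lung primary bronchial epithelial cultures, 24 h post-dosing. Gain or loss of signal fitted bidirectionally relative to DMSO baseline; cytotoxicity checked in parallel cultures via SRB total protein stain.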

Read-out in assay [7]: Interleukin-6 (IL6), IL6 (gene 3569)
Description: BSK_CASM3C_IL6: BioMAP Diversity Plus: CASM3C Assay for Interleukin-6 (IL6) Biomarker Activity for (AID 2283040). The conditions noted are these: primary human coronary artery smooth muscle cells; actives raise or lower the signal.

Read-out in assay [8]: Tissue plasminogen activator (tPA), PLAT (gene 5327)
The assay can be described thus: BSK_BE3C_tPA: BioMAP Diversity Plus: BE3C Assay for Tissue plasminogen activator (tPA) Biomarker Activity (AID 2283041).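 On outcome: tPA level quantified by ELISA one day after compound addition.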 The conditions noted are these: primary human bronchial epithelial cells; actives raise or lower the signal. An outline of the steps:
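tPA measured by ELISA 24 h after dosing human primary bronchial epithelial cells (BE3C system). Changes in either direction were fitted against DMSO. Parallel cultures were stained with SRB to flag overt cytotoxicity.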

Read-out in assay [9]: Interleukin-8 (IL8), CXCL8 (gene 3576)
Description: BSK_CASM3C_IL8: BioMAP Diversity Plus: CASM3C Assay for Interleukin-8 (IL8) Biomarker Activity (AID 2283042).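 Further: IL-8 protein level quantified by ELISA.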 Particulars: primary human coronary artery smooth muscle cells; actives raise or lower the signal.

Read-out in assay [10]: Human Leukocyte Antigen - DR isotype (HLADR), HLA-DRA (gene 3122)
The assay can be described thus: BSK_CASM3C_HLADR: BioMAP Diversity Plus: CASM3C Assay for Human Leukocyte Antigen - DR isotype (HLADR) Biomarker Activity (AID 2283043).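 Further: cell-surface HLA-DR protein level quantified by ELISA.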 Particulars: primary human coronary artery smooth muscle cells; actives raise or lower the signal.

Read-out in assay [11]: Macrophage colony-stimulating factor (MCSF), CSF1 (gene 1435)
Description: BSK_CASM3C_MCSF: BioMAP Diversity Plus: CASM3C Assay for Macrophage colony-stimulating factor (MCSF) Biomarker Activity (AID 2283044).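 Further: M-CSF protein amount quantified by ELISA after 24 h exposure.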 Particulars: primary human coronary artery smooth muscle cells; actives raise or lower the signal.

Read-out in assay [12]: Low-density lipoprotein receptor (LDLR), LDLR (gene 3949)
The assay can be described thus: BSK_CASM3C_LDLR: BioMAP Diversity Plus: CASM3C Assay for Low-density lipoprotein receptor (LDLR) Biomarker Activity (AID 2283045).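 Further: LDLR protein level on the cell surface quantified by ELISA.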 Particulars: primary human coronary artery smooth muscle cells; actives raise or lower the signal.

Read-out in assay [13]: Monocyte Chemoattractant Protein-1 (MCP1), CCL2 (gene 6347)
Description: BSK_CASM3C_MCP1: BioMAP Diversity Plus: CASM3C Assay for Monocyte Chemoattractant Protein-1 (MCP1) Biomarker Activity (AID 2283046).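 Further: MCP-1 level quantified by ELISA 24 h after dosing.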 Particulars: primary human coronary artery smooth muscle cells; actives raise or lower the signal.

The nature of assay [14]: BSK_CASM3C_Proliferation: Cell Proliferation Assessment in the BioMAP Diversity Plus: CASM3C Assay (AID 2283047).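 Further: sulforhodamine B total protein stain as relative cell number at 560 nm; sub-confluent cells exposed 48 h before staining; fitted both ways against DMSO so gain or loss of cell number.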 Particulars: primary human coronary artery smooth muscle cells.
Read-out in assay [15]: Monokine induced gamma interferon (MIG), CXCL9 (gene 4283)
The assay can be described thus: BSK_CASM3C_MIG: BioMAP Diversity Plus: CASM3C Assay for Monokine induced gamma interferon (MIG) Biomarker Activity (AID 2283048).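 Further: MIG protein level measured by ELISA.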 The conditions noted are these: primary human coronary artery smooth muscle cells; actives raise or lower the signal.

Read-out in assay [16]: serum amyloid A (SAA), SAA1 (gene 6288)
The assay can be described thus: BSK_CASM3C_SAA: BioMAP Diversity Plus: CASM3C Assay for serum amyloid A (SAA) Biomarker Activity (AID 2283049).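 Further: SAA protein level quantified by ELISA.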 The conditions noted are these: primary human coronary artery smooth muscle cells; actives raise or lower the signal.

Assay [17] is described as follows: BSK_CASM3C_SRB: Viability Assessment in the BioMAP Diversity Plus: CASM3C Assay (AID 2283050).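 Further: total protein by SRB staining as cytotoxicity measure in parallel cultures.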 Particulars: primary human coronary artery smooth muscle cells.
Read-out in assay [18]: Thrombomodulin, THBD (gene 7056)
The assay can be described thus: BSK_CASM3C_Thrombomodulin: BioMAP Diversity Plus: CASM3C Assay for Thrombomodulin Biomarker Activity (AID 2283051).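 Further: thrombomodulin protein level measured by ELISA 24 h after dosing.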 Particulars: primary human coronary artery smooth muscle cells; actives raise or lower the signal.

Read-out in assay [19]: Urokinase-type plasminogen activator receptor (uPAR), PLAUR (gene 5329)
Description: BSK_BE3C_uPAR: BioMAP Diversity Plus: BE3C Assay for Urokinase-type plasminogen activator receptor (uPAR) Biomarker Activity (AID 2283039).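 Further: cells exposed to compound for one day before measurement.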 Particulars: primary human bronchial epithelial cells; actives raise or lower the signal. An outline of the steps: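 uPAR levels were measured by ELISA after 24 h compound treatment of primary human bronchial epithelial cells, fitted in both directions relative to DMSO. Parallel SRB staining served as the cytotoxicity read-out.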

SMILES strings stand for the structures. Active and inactive are the calls of the source. How the source made its calls: active means hit-call score of the fitted dose curve at least 0.9, where 1 is the maximum; inactive means score below 0.9.

As for `CCCCCCCCCCCCc1ccccc1`, the result in assay [1], in [2], in [3], in [4], in assay [5] and in assay [6] was inactive. Further, the outcome in assay [7], in assay [8], in [9], in assay [10], in [11] and in assay [12] was inactive. For the same compound, the result in assay [13], in assay [14], in assay [15], in [16], in [17] and in assay [18] was inactive.
Consider `COc1ccc2sc(C(=O)Nc3nnn[nH]3)c(OC(C)C)c2c1`, for which the AC50 in [1] is 19.9 µM (active); in assay [3] it was 19.9 µM (active); in [5] it was 9.17 µM (active); in assay [6] it was 8.38 µM (active); in [8] it was 13.9 µM (active); in assay [9], 29.4 µM (active). Further, the concentration at half-maximal activity (AC50) in assay [10] is 13.3 µM (active); in assay [11], 19.9 µM (active); in assay [13] it was 15.8 µM (active); in [14], 11.1 µM (active); in assay [16], 19.9 µM (active); in assay [17], 15.5 µM (active). Besides, the AC50 in [18] was 8.49 µM (active). Further, the outcome in [2], in [4], in assay [19], in [12] and in [15] was inactive.
Turning to `CC(O)CN(CCN(CC(C)O)CC(C)O)CC(C)O` (centres undefined), the outcome in assay [1], in assay [2], in assay [3], in [4], in assay [5] and in assay [6] was inactive. Moreover, the outcome in assay [19], in assay [7], in [8], in [9], in assay [10] and in assay [11] was inactive. The result in assay [12], in [13], in assay [14], in assay [15], in assay [16] and in [17] was inactive. In addition, the result in assay [18] was inactive.
With `CCCCC(CC)COC(=O)CCCCCCCCC(=O)OCC(CC)CCCC` (centres undefined), the outcome in assay [1], in [2], in [3], in assay [4], in assay [5] and in [6] was inactive. Moreover, the outcome in assay [7], in assay [8], in assay [9], in [10], in assay [11] and in assay [12] was inactive. The result in assay [13], in assay [15], in assay [16], in [17] and in assay [18] was inactive. For the same compound, the AC50 in assay [14] was 7.33 µM (active).
On to `CCNc1ccccc1`, for which the outcome in [1], in assay [2], in [3], in assay [4], in assay [5] and in [6] was inactive. The outcome in assay [7], in [8], in assay [9], in assay [10], in assay [11] and in assay [12] was inactive. Further, the result in assay [13], in assay [14], in [15], in [16], in [17] and in assay [18] was inactive.
As to `Cn1c(=O)cc(Oc2ccc(F)cc2F)c2cnc(NCC(C)(C)O)nc21`, the outcome in [1], in assay [2], in [3], in [4], in [5] and in [6] was inactive. For the same compound, the outcome in assay [19], in assay [8], in [11], in assay [12], in [13] and in [14] was inactive. Besides, the outcome in [15], in [17] and in assay [18] was inactive. In addition, the AC50 in assay [7] was 5.13 µM (active); in assay [9], 3.16 µM (active); in [10], 1.42 µM (active); in [16], 3.97 µM (active).
For the compound `CC(C)=CCC/C(C)=C/CO`, the outcome in [1], in assay [2], in assay [3], in assay [4], in assay [5] and in [6] was inactive. Moreover, the result in assay [19], in [7], in [8], in [9], in [10] and in assay [11] was inactive. Besides, the result in assay [12], in assay [13], in assay [14], in [15], in assay [16] and in assay [17] was inactive. In assay [18], the result was inactive.

A word on the AC50: it is the concentration at which the activity in the assay is half-maximal.
